Test results reported in PubChem BioAssay AID493192 (National Center for Advancing Translational Sciences (NCATS), 2011).
Inconclusive results are not listed. Values without a mark were called inactive. Active and inactive are the calls of the source. The call rests on the fitted dose curve; in most records, active means well fitted activation curve with a large enough effect; inconclusive means small, poorly fitted or top-dose-only effect; inactive means no such curve, though single readings can be large or run the other way.

Assay: qHTS Assay for Identifying a Potential Treatment of Ataxia-Telangiectasia: Hit Validation;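 further: phospho-KAP1 level by AlphaLISA as a proxy for ATM-like kinase activity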; on activity change, positive = activation: 0% is about no effect
Settings: Ataxia-telangiectasia cell-based hit validation qHTS, in ATM-null A-T patient fibroblasts; series mostly up to 76.9 µM; activity change, positive = activation: at the top concentration
Summary of the method: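 KAP-1 phosphorylation was read by AlphaLISA as a measure of ATM-like activity in ATM-null F2112 fibroblasts. Compounds spanned up to 76.7 uM final, with 60 min exposure at 37C and a 6 hr detection incubation at 25C.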
Potency means the concentration at half of the fitted maximal effect.

| Compound | activity change, positive = activation | Potency |
| --- | --- | --- |
| COc1ccccc1C1CCN(C(=O)c2ccc(Cl)cc2)CC1 | 11.6% | – |
| CN1C[C@@H]2C(c3ccccc3)C3(c4ccccc4)CC2(C3)[C@H]1c1ccccc1 (some centres not stated) | – | 18.4 µM (active) |
| Cc1[nH]c2c(C)cccc2c1CN1CCC(CO)(Cc2ccccc2)CC1 | – | 1.16 µM (active) |
| CC1Cc2ccccc2N1C(=O)CSc1nnnn1-c1ccc2c(c1)OCCO2 (configuration not stated) | -0.35% | – |
| COc1ccc2nc(NCCCNC(=O)c3cc(OC)c(OC)c(OC)c3)c(C#N)cc2c1 | -6.94% | – |
| NC(=O)C1CCN(Cc2nc3cc(C(F)(F)F)ccc3c(=O)[nH]2)CC1 | -10.4% | – |
| CC(C)NC(=O)c1ccc(COc2ccc(C(C)(C)C)cc2)o1 | 15.3% | – |
| CCN(c1ccccc1)S(=O)(=O)c1ccc(Cl)c(C(=O)N(CC2CCCO2)C2CCS(=O)(=O)C2)c1 (configuration not stated) | 6.83% | – |
| CC(C)OP(=O)(OC(C)C)C(O)c1ccc(N(C)C)cc1 (configuration not stated) | 23.7% | – |
| O=C(CN1C(=O)c2cccc([N+](=O)[O-])c2C1=O)NCc1ccccc1 | -2.8% | – |
| O=C(c1cccc(F)c1)N1CCCC(C(=O)N2CCCCCC2)C1 (configuration not stated) | – | 29.2 µM (active) |
| Cc1ccc(C)c(-c2csc(Nc3ncccn3)n2)c1 | -1.05% | – |
| CC1=NOC2(C1)N(C)c1ccccc1C2(C)C (configuration not stated) | 2.08% | – |
| O=C(O)CCC(=O)NN1C(=O)c2ccccc2NC1c1ccco1 (configuration not stated) | 11.2% | – |
| O=C(CCCC(=O)N1CCCC1)N1CCCC1 | 8.68% | – |
| COc1ccc(C2(C)CC(C)(C)Nc3ccccc32)cc1 (configuration not stated) | -2.08% | – |
| Cc1ccc(C(=O)c2c(C)oc3c2C(=O)C(=O)c2ccccc2-3)cc1 | – | 26 µM (active) |
